Seven sequences from PMC7862700, “An all-to-all approach to the identification of sequence-specific readers for epigenetic DNA modifications on cytosine” can be followed below.

Common to all, as to test: DAPPL (digital affinity profiling via proximity ligation, sequencing); 10 mM Tris-HCl pH 7.5, 50 mM NaCl, 1 mM DTT, 4% glycerol, room temperature, 30 min; GST-TFs on glutathione beads, 16-mer random dsDNA library, 0.1% formaldehyde crosslink after washing; high values mean tight binding
Common to all, as to settings: protein: recombinant; tags: N-terminal GST; dsDNA, one strand shown

One assay has as its target T1, FLI1 (Homo sapiens, UniProt Q01543 1-452).
T1 sequence: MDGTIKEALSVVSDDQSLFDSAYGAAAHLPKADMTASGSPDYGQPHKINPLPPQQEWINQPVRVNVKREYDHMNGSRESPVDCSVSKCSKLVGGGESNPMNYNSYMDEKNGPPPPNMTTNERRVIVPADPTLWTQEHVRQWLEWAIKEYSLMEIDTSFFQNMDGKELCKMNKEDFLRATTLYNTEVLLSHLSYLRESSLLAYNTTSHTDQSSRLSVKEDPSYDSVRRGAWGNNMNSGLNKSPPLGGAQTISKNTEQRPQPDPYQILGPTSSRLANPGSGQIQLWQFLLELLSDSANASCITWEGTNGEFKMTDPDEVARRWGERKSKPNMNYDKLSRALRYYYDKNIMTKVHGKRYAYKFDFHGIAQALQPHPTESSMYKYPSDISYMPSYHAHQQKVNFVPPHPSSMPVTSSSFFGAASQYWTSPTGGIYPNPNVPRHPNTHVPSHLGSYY
A digest of the protocol: (§1)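 Binding signal is defined as a hexamer's read frequency for one factor over its frequency for the tag-only sample. To obtain reads, GST-fused human transcription factors were expressed in yeast, captured on glutathione beads, barcoded with DNA and pooled with that sample. Pools met 200 nmole of a 16-mer random double-stranded DNA library in Tris/NaCl/DTT/glycerol buffer for 30 min at room temperature before washing, 0.1% formaldehyde crosslinking, proximity ligation (BsaI/T4 ligase, 1 h, 37 °C), PCR and Illumina NextSeq500 sequencing.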

Another assay addresses T2, ELK1 (Homo sapiens, UniProt P19419 1-428).
T2 sequence: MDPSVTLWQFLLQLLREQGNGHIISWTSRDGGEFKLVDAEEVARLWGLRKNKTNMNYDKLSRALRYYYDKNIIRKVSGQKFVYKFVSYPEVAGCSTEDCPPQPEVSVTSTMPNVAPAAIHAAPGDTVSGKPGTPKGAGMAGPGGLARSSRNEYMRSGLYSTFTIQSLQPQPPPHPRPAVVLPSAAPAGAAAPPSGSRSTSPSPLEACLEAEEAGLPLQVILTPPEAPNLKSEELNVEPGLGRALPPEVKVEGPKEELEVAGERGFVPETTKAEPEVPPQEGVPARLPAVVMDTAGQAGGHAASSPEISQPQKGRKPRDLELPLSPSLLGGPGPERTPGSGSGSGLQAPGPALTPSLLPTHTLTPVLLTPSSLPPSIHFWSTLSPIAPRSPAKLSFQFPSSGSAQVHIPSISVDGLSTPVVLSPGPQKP
A digest of the protocol: as §1

Another assay has as its target T3, GABPA (Homo sapiens, UniProt Q06546 1-454).
T3 sequence: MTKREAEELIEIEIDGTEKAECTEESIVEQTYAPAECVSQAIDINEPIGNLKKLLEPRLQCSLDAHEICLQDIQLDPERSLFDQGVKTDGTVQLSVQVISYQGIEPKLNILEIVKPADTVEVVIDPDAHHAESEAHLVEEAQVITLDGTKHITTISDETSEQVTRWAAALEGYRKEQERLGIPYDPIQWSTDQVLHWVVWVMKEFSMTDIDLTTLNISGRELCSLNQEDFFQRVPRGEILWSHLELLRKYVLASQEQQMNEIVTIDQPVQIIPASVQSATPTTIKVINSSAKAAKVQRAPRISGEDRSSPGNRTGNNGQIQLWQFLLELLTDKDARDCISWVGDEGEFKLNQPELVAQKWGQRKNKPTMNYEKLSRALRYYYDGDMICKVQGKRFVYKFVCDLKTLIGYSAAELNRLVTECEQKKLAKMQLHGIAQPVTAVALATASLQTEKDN
A digest of the protocol: as §1

The target of another assay is T4, ERG (Homo sapiens, UniProt P11308 1-479).
T4 sequence: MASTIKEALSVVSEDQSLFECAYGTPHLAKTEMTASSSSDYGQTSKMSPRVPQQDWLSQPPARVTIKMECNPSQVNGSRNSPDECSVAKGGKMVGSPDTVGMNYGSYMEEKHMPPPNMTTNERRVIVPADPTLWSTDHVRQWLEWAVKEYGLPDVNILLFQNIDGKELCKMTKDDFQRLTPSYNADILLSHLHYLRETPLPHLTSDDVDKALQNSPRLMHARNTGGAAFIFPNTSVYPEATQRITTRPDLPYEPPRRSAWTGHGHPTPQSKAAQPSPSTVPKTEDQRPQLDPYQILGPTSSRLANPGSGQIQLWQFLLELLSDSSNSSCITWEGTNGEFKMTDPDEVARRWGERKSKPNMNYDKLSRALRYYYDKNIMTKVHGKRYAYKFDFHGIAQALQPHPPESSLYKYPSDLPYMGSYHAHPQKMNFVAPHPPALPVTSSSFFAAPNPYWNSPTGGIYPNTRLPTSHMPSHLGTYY
A digest of the protocol: as §1

Another assay has as its target ELF1 (Homo sapiens, UniProt P32519 1-619). The gist of the method:
as §1

For another assay, the target named is T5, EHF (Homo sapiens, UniProt Q9NZC4 1-300).
T5 sequence: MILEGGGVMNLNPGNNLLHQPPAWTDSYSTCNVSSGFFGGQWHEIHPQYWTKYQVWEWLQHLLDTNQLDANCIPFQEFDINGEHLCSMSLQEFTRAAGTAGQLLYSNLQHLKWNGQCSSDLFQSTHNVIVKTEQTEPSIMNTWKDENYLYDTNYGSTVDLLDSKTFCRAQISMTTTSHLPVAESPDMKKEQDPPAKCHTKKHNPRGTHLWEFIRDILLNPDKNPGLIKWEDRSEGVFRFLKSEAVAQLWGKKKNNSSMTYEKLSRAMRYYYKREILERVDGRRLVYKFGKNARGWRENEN
The gist of the method:
as §1

In assay [1] the target is SPI1 (Homo sapiens, UniProt P17947 1-270). A digest of the protocol: as §1
A further assay addresses SPIB (Homo sapiens, UniProt Q01892 1-262). A digest of the protocol: as §1
Another assay has as its target T6, ELK3 (Homo sapiens, UniProt P41970 1-407).
T6 sequence: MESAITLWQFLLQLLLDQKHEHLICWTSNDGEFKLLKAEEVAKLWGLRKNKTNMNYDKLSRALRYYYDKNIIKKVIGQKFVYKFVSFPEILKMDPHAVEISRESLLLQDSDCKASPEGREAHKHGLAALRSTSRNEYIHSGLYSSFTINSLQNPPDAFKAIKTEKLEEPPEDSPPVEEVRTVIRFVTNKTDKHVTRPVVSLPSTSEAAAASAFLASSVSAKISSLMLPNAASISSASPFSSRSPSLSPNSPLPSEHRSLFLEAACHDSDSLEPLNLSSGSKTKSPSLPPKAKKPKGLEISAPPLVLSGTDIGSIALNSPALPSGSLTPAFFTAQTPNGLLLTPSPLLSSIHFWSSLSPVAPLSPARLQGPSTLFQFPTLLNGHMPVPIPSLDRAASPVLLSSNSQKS
A digest of the protocol:
as §1

In assay [2] the target is SPI1 (Homo sapiens, UniProt P17947 1-270). The gist of the method:
as §1
The source holds these as a separate data set.

Chain of SPIB (Q01892 whole entry): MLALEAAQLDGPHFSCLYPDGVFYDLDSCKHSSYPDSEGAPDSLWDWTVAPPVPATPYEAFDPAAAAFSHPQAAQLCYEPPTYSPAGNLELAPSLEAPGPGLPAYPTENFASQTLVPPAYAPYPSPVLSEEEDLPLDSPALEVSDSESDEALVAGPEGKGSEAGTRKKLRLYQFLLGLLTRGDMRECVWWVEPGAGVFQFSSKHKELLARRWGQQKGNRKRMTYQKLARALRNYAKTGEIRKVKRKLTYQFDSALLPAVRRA
Chain of ELF1 (P32519 whole entry): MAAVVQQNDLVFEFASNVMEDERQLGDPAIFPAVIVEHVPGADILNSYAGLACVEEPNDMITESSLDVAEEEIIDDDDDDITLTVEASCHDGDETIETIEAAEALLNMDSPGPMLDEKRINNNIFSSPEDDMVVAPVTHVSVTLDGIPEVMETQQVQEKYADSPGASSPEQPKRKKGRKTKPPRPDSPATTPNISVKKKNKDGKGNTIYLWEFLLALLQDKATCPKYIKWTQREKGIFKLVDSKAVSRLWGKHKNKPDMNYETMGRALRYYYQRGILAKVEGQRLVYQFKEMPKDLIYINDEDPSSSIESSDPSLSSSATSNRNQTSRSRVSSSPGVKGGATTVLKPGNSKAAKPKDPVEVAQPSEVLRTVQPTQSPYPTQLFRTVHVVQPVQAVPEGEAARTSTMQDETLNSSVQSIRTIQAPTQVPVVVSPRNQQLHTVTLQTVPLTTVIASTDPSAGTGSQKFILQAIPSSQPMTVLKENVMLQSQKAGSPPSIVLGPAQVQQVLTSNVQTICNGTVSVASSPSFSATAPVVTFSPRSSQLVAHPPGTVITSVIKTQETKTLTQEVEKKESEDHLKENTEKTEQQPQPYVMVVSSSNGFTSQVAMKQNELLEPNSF

For TCCGGT, the binding signal is 3.61 fold enrichment (6-mer frequency, TF over GST control) with FLI1; 3.83 fold enrichment (6-mer frequency, TF over GST control) with ELK1; 3.5 fold enrichment (6-mer frequency, TF over GST control) with GABPA; 4.63 fold enrichment (6-mer frequency, TF over GST control) in the assay with ERG; 3.46 fold enrichment (6-mer frequency, TF over GST control) with ELF1; 3.67 fold enrichment (6-mer frequency, TF over GST control) with EHF. Also, the binding signal with SPI1 [1] was 3.58 fold enrichment (6-mer frequency, TF over GST control); with SPIB, 3.58 fold enrichment (6-mer frequency, TF over GST control); with ELK3, 4.4 fold enrichment (6-mer frequency, TF over GST control).

On to CCATAA, for which the binding signal with FLI1 is 1.15 fold enrichment (6-mer frequency, TF over GST control); with ELK1, 1.15 fold enrichment (6-mer frequency, TF over GST control); with GABPA it was 1.19 fold enrichment (6-mer frequency, TF over GST control); in the assay with ERG, 1.17 fold enrichment (6-mer frequency, TF over GST control); with ELF1, 1.15 fold enrichment (6-mer frequency, TF over GST control); with EHF, 1.05 fold enrichment (6-mer frequency, TF over GST control). Moreover, the binding signal with SPI1 [2] is 1.17 fold enrichment (6-mer frequency, TF over GST control); with SPIB, 1.16 fold enrichment (6-mer frequency, TF over GST control); with ELK3 it was 1.22 fold enrichment (6-mer frequency, TF over GST control).

As to ATTTCC, the binding signal was 3.94 fold enrichment (6-mer frequency, TF over GST control) with FLI1; 3.9 fold enrichment (6-mer frequency, TF over GST control) with ELK1; 3.59 fold enrichment (6-mer frequency, TF over GST control) with GABPA; 5.18 fold enrichment (6-mer frequency, TF over GST control) with ERG; 3.51 fold enrichment (6-mer frequency, TF over GST control) in the assay with ELF1; 4.16 fold enrichment (6-mer frequency, TF over GST control) with EHF. Further, the binding signal with SPI1 [1] was 3.71 fold enrichment (6-mer frequency, TF over GST control); in the assay with SPIB, 4.18 fold enrichment (6-mer frequency, TF over GST control); in the assay with ELK3, 4.09 fold enrichment (6-mer frequency, TF over GST control).

In the case of TTTATA, the binding signal in the assay with FLI1 was 1.32 fold enrichment (6-mer frequency, TF over GST control); with ELK1, 1.27 fold enrichment (6-mer frequency, TF over GST control); with GABPA, 1.36 fold enrichment (6-mer frequency, TF over GST control); with ERG it was 1.29 fold enrichment (6-mer frequency, TF over GST control); with ELF1, 1.23 fold enrichment (6-mer frequency, TF over GST control); with EHF, 1.4 fold enrichment (6-mer frequency, TF over GST control). Moreover, the binding signal is 1.34 fold enrichment (6-mer frequency, TF over GST control) with SPI1 [2]; 1.33 fold enrichment (6-mer frequency, TF over GST control) with SPIB; 1.28 fold enrichment (6-mer frequency, TF over GST control) in the assay with ELK3.

Consider TTCTCT, for which the binding signal was 1.29 fold enrichment (6-mer frequency, TF over GST control) with FLI1; 1.3 fold enrichment (6-mer frequency, TF over GST control) with ELK1; 1.27 fold enrichment (6-mer frequency, TF over GST control) with GABPA; 1.32 fold enrichment (6-mer frequency, TF over GST control) in the assay with ERG; 1.33 fold enrichment (6-mer frequency, TF over GST control) with ELF1; 1.27 fold enrichment (6-mer frequency, TF over GST control) with EHF. For the same sequence, the binding signal with SPI1 [2] is 1.3 fold enrichment (6-mer frequency, TF over GST control); in the assay with SPIB, 1.16 fold enrichment (6-mer frequency, TF over GST control); in the assay with ELK3, 1.29 fold enrichment (6-mer frequency, TF over GST control).

Regarding TTTCCG, the binding signal with FLI1 is 3.86 fold enrichment (6-mer frequency, TF over GST control); with ELK1, 3.68 fold enrichment (6-mer frequency, TF over GST control); in the assay with GABPA, 3.28 fold enrichment (6-mer frequency, TF over GST control); with ERG it was 4.93 fold enrichment (6-mer frequency, TF over GST control); with ELF1, 3.41 fold enrichment (6-mer frequency, TF over GST control); in the assay with EHF it was 3.75 fold enrichment (6-mer frequency, TF over GST control). The binding signal with SPI1 [1] was 3.47 fold enrichment (6-mer frequency, TF over GST control); in the assay with SPIB, 3.89 fold enrichment (6-mer frequency, TF over GST control); with ELK3, 4.01 fold enrichment (6-mer frequency, TF over GST control).

Turning to AGCTAT, the binding signal is 1.21 fold enrichment (6-mer frequency, TF over GST control) with FLI1; 1.14 fold enrichment (6-mer frequency, TF over GST control) with ELK1; 1.23 fold enrichment (6-mer frequency, TF over GST control) with GABPA; 1.17 fold enrichment (6-mer frequency, TF over GST control) with ERG; 1.16 fold enrichment (6-mer frequency, TF over GST control) in the assay with ELF1; 1.23 fold enrichment (6-mer frequency, TF over GST control) with EHF. Besides, the binding signal was 1.15 fold enrichment (6-mer frequency, TF over GST control) in the assay with SPI1 [2]; 1.26 fold enrichment (6-mer frequency, TF over GST control) with SPIB; 1.24 fold enrichment (6-mer frequency, TF over GST control) with ELK3.
